From PubChem BioAssay (NCI) come the findings set out here.

Molecules are shown by their SMILES. This is part of a sample that, as a whole, favours compounds with a hit. Of some 79,000 tested, about 15% had one in any assay. Unmarked numbers belong to inactive results. Activity calls are given as the source filed them. Cut-off read from the data, not from the text of the source: active = growth inhibition above about 70%; inactive = the rest.

Test [1] is described as follows: NCI Yeast Anticancer Drug Screen. Data for the rad50 strain (AID 155).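 Note: 0% = growth of vehicle-only cultures of the same strain.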 The conditions noted are these: S. cerevisiae rad50 strain growth inhibition; at 50.0 µM; hits give high values. The gist of the method:
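A DNA repair-deficient yeast mutant serves as the test organism; compound-induced growth inhibition is calculated against vehicle-treated cells.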

Test [2] can be described thus: NCI Yeast Anticancer Drug Screen. Data for the mec2-1 strain (AID 157). The conditions noted are these: S. cerevisiae mec2-1 strain, at 50.0 µM, hits give high values. In a few lines: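 Compounds were applied to mec2-1 yeast cells. Their growth was then compared with that of vehicle-treated cultures to give growth inhibition.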
Test [3] can be described thus: NCI Yeast Anticancer Drug Screen. Data for the sgs1 mgt1 strain (AID 161).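 Note: 0% = growth of cultures given vehicle only.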 The conditions noted are these: S. cerevisiae sgs1 mgt1 strain, at 50.0 µM, hits give high values. In a few lines:
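Compounds are added to genetically altered yeast, and growth is compared with cultures given vehicle alone to give percent inhibition.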

A short description of test [4]: NCI Yeast Anticancer Drug Screen. Data for the cln2 rad14 strain (AID 165).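 Note: 0% = growth equal to vehicle treated cultures.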 The conditions noted are these: S. cerevisiae cln2 rad14 strain, at 50.0 µM, hits give high values. The gist of the method:
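Strain: cln2 rad14 yeast, altered in cell cycle control and DNA damage repair. Read-out: growth inhibition vs vehicle.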

The nature of test [5]: NCI Yeast Anticancer Drug Screen. Data for the bub3 strain (AID 167). The conditions noted are these: S. cerevisiae bub3 mutant strain, at 50.0 µM, hits give high values. The gist of the method: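 Inhibition values come from growth of compound-treated mutant yeast normalised to vehicle-treated controls.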
Test [6] in a line: NCI Yeast Anticancer Drug Screen. Data for the mlh1 rad18 strain (AID 175). The conditions noted are these: S. cerevisiae mlh1 rad18 strain growth inhibition; at 50.0 µM; hits give high values. The gist of the method: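 A repair-deficient yeast strain is exposed to test compound, and growth is scored relative to vehicle-treated controls.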

As for `CCOC(O)C(F)(F)F` (stereo unspecified), the growth inhibition was 9.2% in test [1]; -0.7% in test [2]; 10.6% in test [3]; 15.8% in test [4]; 0.45% in test [5]; 13.2% in test [6].
For the compound `COC(=O)CCCc1ccccc1N`, the growth inhibition is -5.65% in test [1]; -8.8% in test [2]; -18.9% in test [3]; -35.8% in test [4]; 3.1% in test [5]; -15.9% in test [6].
As to `CNC(=O)OCc1c(COC(=O)NC)c(C)n(-c2ccccc2)c1C`, the growth inhibition in test [1] was 7.75%; in test [2] it was -14.1%; in test [3], -24.2%; in test [4], -0.35%; in test [5], -3.95%; in test [6], -24%.
In the case of `N/N=C1\CCCc2c1no[n+]2[O-]`, the growth inhibition in test [1] was 6.05%; in test [2], -4.05%; in test [3] it was -0.5%; in test [4], 4%; in test [5], -9.9%; in test [6] it was 3.2%.
Consider `O=C1C2C3C=C4c5ccccc5N(c5ccccc5)C4([C@@H]2C(=O)N1c1ccc(F)cc1)[C@H]1C(=O)N(c2ccc(F)cc2)C(=O)[C@@H]31` (stereo partly specified), for which the growth inhibition in test [1] is 35%; in test [2], 23.6%; in test [3], 11.5%; in test [4], 40.1%; in test [5] it was 21.4%; in test [6] it was 34.9%.
In the case of `NNC(=O)C1C2C=CC(C2)C1C(=O)NN` (stereo unspecified), the growth inhibition in test [1] was 7.6%; in test [2] it was -8.05%; in test [3], -11.7%; in test [4] it was -35%; in test [5] it was 4.15%; in test [6], 4.2%.
As to `CCN(CC)c1cc2oc(=O)cc(C)c2cc1NC(=O)c1cc([N+](=O)[O-])cc([N+](=O)[O-])c1`, the growth inhibition was -0.6% in test [1]; -0.7% in test [2]; -2.1% in test [3]; -0.4% in test [4]; 0% in test [5]; 15.3% in test [6].
Take `COc1ccc(Cl)cc1Cl`: the growth inhibition in test [1] was 6.8%; in test [2], -6.45%; in test [3], -98%; in test [4], 14.2%; in test [5], 14.1%; in test [6] it was 26.6%.
With `CSc1n[nH]c(SC)n1`, the growth inhibition in test [1] was -4.3%; in test [2] it was -15.2%; in test [3], -4.15%; in test [4], 4.65%; in test [5], -11.2%; in test [6], -5.9%.
Take `CCCCCCCC(=O)N1C2CN3C4=C(C(=O)C(N)=C(C)C4=O)C(COC(N)=O)C3(OC)C21` (stereo unspecified): the growth inhibition in test [1] is 18.6%; in test [2], 13.1%; in test [3] it was 30.4%; in test [4], 20.8%; in test [5], 19.1%; in test [6], 47.1%.
Turning to `CC1CC(c2ccccc2)S(=O)(=O)O1` (stereo unspecified), the growth inhibition in test [1] was -5.9%; in test [2] it was -4.3%; in test [3], -3.7%; in test [4] it was -12.2%; in test [5], 35%; in test [6], -9.95%.
`CCC(=O)Oc1ccc(CCC(C)=O)cc1OC`: the growth inhibition in test [1] is 4.15%; in test [2], -7.55%; in test [3] it was -16.8%; in test [4] it was -26.6%; in test [5] it was -2.3%; in test [6], 25.8%.
For `c1ccc(-c2c(-c3ccc4c(c3)CCCC4)c(-c3ccccc3)c3c(c2-c2ccccc2)-c2cccc4cccc-3c24)cc1`, the growth inhibition in test [1] was -4.15%; in test [2], 2.8%; in test [3], -2.45%; in test [4], 13.3%; in test [5], -2.9%; in test [6], 2.75%.
For `CCN1C(=O)CC(SCCSC2CC(=O)N(CC)C2=O)C1=O` (stereo unspecified), the growth inhibition in test [1] is 16.7%; in test [2], -7.7%; in test [3], 6.25%; in test [4] it was -6.55%; in test [5], 13.7%; in test [6], -2.45%.
As to `CC(=O)Oc1nc2ccccc2n1C(C)=O`, the growth inhibition in test [1] is 15.3%; in test [2], 20.9%; in test [3] it was 20.6%; in test [4], -5.1%; in test [5], 39.5%; in test [6], 5.55%.
As for `CCOC(=O)c1ccc(/C(C)=N/NC(N)=S)cc1`, the growth inhibition in test [1] was 7.35%; in test [2], 3.8%; in test [3], 21%; in test [4], 15.4%; in test [5], 5.35%; in test [6], -9.5%.
As for `CC(=O)Oc1ccc(C2(OC(C)=O)c3ccccc3C(=O)c3ccccc32)cc1`, the growth inhibition in test [1] was 11.5%; in test [2], 9.9%; in test [3] it was 34.4%; in test [4], 34.1%; in test [5], -8.5%; in test [6], 31.8%.
With `Nc1cccc2c1-c1ccc([N+](=O)[O-])cc1C2=O`, the growth inhibition is 7.6% in test [1]; 18.4% in test [2]; -6.25% in test [3]; 5.5% in test [4]; 5.55% in test [5]; 4.25% in test [6].
As to `CC(=O)N(CN1C(=O)CCC1C(=O)O)c1ccccc1` (stereo unspecified), the growth inhibition in test [1] was 20.1%; in test [2] it was -0.55%; in test [3], -8.5%; in test [4] it was 1.55%; in test [5] it was 0.7%; in test [6], -31.3%.
As for `CN(C)c1ccc(C2(c3ccc(N(C)C)cc3)c3ccccc3C(=O)N2N)cc1`, the growth inhibition in test [1] was 54.1%; in test [2], 34.5%; in test [3] it was 18.2%; in test [4] it was 43.5%; in test [5], 77.5% (active); in test [6] it was 21.7%.
`O=C(O)c1ccc2c([N+](=O)[O-])cccc2n1`: the growth inhibition is 33.5% in test [1]; 19.2% in test [2]; 14.3% in test [3]; -44% in test [4]; 1.15% in test [5]; 19.9% in test [6].
